An excerpt weighted towards active compounds, which were near 3.3% of everything screened.
BoNT-A LC inh2: BoNT/A light chain protease inhibitors, primary screen, biochemical, flow cytometry, MLPCN library | multiplex microsphere protease substrate cleavage | inhibition, % at 10 µM | 360,000 compounds, 0.17% hits; also: plate controls were buffer without enzyme for full effect and enzyme alone for no effect
Bead autofluor: counter-screen for toxin protease inhibitors: compound fluorescence. fluorescence intensity (concentration not given with the values). compound autofluorescence counterscreen, microsphere flow cytometry; active compounds read high. 360,000 compounds, 3.1% hits; in the data active = fluorescence intensity above about 16000; inconclusive = no clear call, values can overlap the other calls
PriA SSB inh: inhibitors of Klebsiella pneumoniae PriA binding to SSB C-terminal tail, primary screen, biochemical, AlphaScreen; PriA–SSB C-terminal tail interaction (Klebsiella pneumoniae); AlphaScreen SSBct-PriA binding, biotinylated peptide; inhibition, % at 33 µM; 430,000 compounds, 0.6% hits; in the data active = inhibition mostly above about 37%, no sharp cut-off; inactive = mostly below about 20%;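 also: plate controls were negative control peptide for no effect and reference peptide for full effect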
MazEF act: activators of E. coli MazEF toxin-antitoxin RNase, primary screen, biochemical, fluorescence, uHTS | FAM/BHQ RNA-DNA oligo cleavage fluorescence, 5 h | activation, % at 20 µM | 350,000 compounds, 0.32% hits; in the data active = activation above about 50%
Anthrax LF inh2: Bacillus anthracis LF protease inhibitors, primary screen, biochemical, multiplex microsphere, MLPCN library. multiplex microsphere protease cleavage assay. 360,000 compounds, 0.12% hits. Lethal factor (Bacillus anthracis), P15917. AID 588501, 2011. inhibition, % at 10 µM; also: plate controls were buffer without enzyme for full effect and enzyme alone for no effect
BoNT-F LC inh: BoNT/F light chain protease inhibitors, primary screen, biochemical, flow cytometry, MLPCN library; Botulinum neurotoxin type F light chain protease (Clostridium botulinum); Multiplex microsphere protease cleavage assay; inhibition, % at 10 µM; 360,000 compounds, 0.22% hits; AID 588497, 2011; in the data active = inhibition above about 35%, passing the limit was not always enough; inconclusive = no clear call, values can overlap the other calls; also: plate controls were buffer without enzyme for full effect and enzyme alone for no effect
* marks the source's active call; other numbers are inactive results; i = inactive; ? = inconclusive; . = no result shown; + = active, no number. Rule as the data show it, unless noted: active = inhibition above about 30%; inconclusive = no clear call, values can overlap the other calls; inactive = below that.

SMILES	BoNT-A LC inh2	Bead autofluor	PriA SSB inh	MazEF act	Anthrax LF inh2	BoNT-F LC inh
CCn1c(SCC(N)=O)nc2sc3c(c2c1=O)CCN(C)C3	.	.	4.4	-12.3	.	.
COC(=O)c1c(C)nc2ccccc2c1C(=O)O	-0.5	2245	0.6	-4.9	0.0	-0.7
CCOC(=O)c1ccc(NC(=O)CCNS(=O)(=O)c2ccc3c(c2)oc(=O)n3C)cc1	-0.2	23217*	0.3	6.2	-2.3	0.2
COc1ccc(C(=O)Nc2ncc3c(n2)CC(C)CC3=O)cc1 (configuration not stated)	0.4	1804	11.0	2.6	-3.3	5.6
Cc1ccc(N2C(=O)C3ON(c4ccccc4)C(c4ccncc4)C3C2=O)cc1 (configuration not stated)	-0.1	20770*	-2.7	-2.8	-0.3	0.0
O=c1ccc(-n2cncn2)nn1CCNS(=O)(=O)Cc1cc(F)ccc1F	.	.	-15.0	.	.	.
Cc1cccc(C)c1N=C1NN=C(c2ccccc2F)CS1	0.7	2671	14.6	5.9	-1.1	-9.7
O=c1[nH]c2ccccc2nc1/C=C/c1ccc(Br)cc1	.	.	-11.0	.	.	.
CCCn1nnnc1-c1cccc(Cl)c1	1.1	20165*	-12.6	1.4	1.5	1.1
CC1(C)C2([N+](=O)[O-])CN3CC1([N+](=O)[O-])CN(C2)C31CCCC1	?	17714*	-2.4	2.4	-1.9	-6.9
N#Cc1cc(C#N)c(N2CCN(c3cccc(Cl)n3)CC2)nc1N	-13.9	19498*	-4.9	-2.6	-10.8	-117.1
Cc1cc(C)cc(-n2[nH]nnc2=S)c1	.	.	1.0	.	.	.
O=S(=O)(c1ccc(Br)s1)N1CC(c2nc(-c3ncccn3)no2)C1	.	.	-21.0	.	.	.
O=C1COc2ccc(-c3csc(=Nc4ccc(OC(F)F)cc4)n3CC3CCCO3)cc2N1 (configuration not stated)	4.5	18135*	36.1	4.5	-10.8	3.5
c1ccn2c(c1)nc1c2nc2ccccn21	-1.5	21237*	1.8	-3.5	0.8	-1.7
C/C=C/c1ccc(OCCSc2nc(C)cc(=O)[nH]2)c(OC)c1	-5.8	17582*	-16.2	-7.5	-1.2	-9.0
CCCSc1nc2c(c(=O)n(C)c(=O)n2C)n1C	-8.2	3002	-1.1	15.2	-8.0	-3.9
O=C(Nc1ccc(Cl)cc1C(=O)c1ccccc1)c1ccc2c(c1)OCO2	.	.	-20.0	.	.	.
O=C(NCC1CCN(c2cnccn2)CC1)C(=O)NCC(F)(F)F	.	.	-1.0	.	.	.
COc1cccc(/C=N/n2c(N)c(S(=O)(=O)c3cccs3)c3nc4ccccc4nc32)c1OC	-1.8	16852*	i	-2.4	-1.1	-6.5
COc1ccccc1-c1cc2c(c3c1ccn3C)C1CCC2O1 (configuration not stated)	10.3	5495	.	.	21.2	9.7
COc1ccc(S(=O)(=O)Oc2ccccc2NC(C)=O)cc1C	.	.	0.0	.	.	.
Cc1ccccc1N=C1NN=C(c2ccccc2F)CS1	0.7	2007	39.2*	3.0	-0.7	2.3
O=C(O)CCn1nnc(-c2cccs2)n1	.	.	2.0	3.3	.	.
O=C(Nc1nnc(Cc2ccc3c(c2)OCO3)o1)c1ccc([N+](=O)[O-])s1	.	.	-31.0	.	.	.
SMILES	BoNT-A LC inh2	Bead autofluor	PriA SSB inh	MazEF act	Anthrax LF inh2	BoNT-F LC inh
Cc1ccc(C)c(-c2cc(C(=O)Nc3sc(C)c(C)c3C(N)=O)c3ccccc3n2)c1	?	23000*	-0.6	5.9	-0.5	0.0
COC(=O)C1=NN(c2ccc(C)cc2)C2(S1)SC(C(C)=O)=C(C)N2c1ccccc1 (configuration not stated)	-2.6	23648*	14.4	0.3	-5.3	-6.7
O=C(CSc1ncn(-c2ccccc2)n1)Nc1ccc(Br)cn1	0.6	21921*	-8.4	6.2	-1.4	-1.1
Nc1nn(S(=O)(=O)c2ccccc2)cc1-c1cccc([N+](=O)[O-])c1	0.2	4249	-5.0	-8.8	-10.3	5.0
NS(=O)(=O)c1ccc(CCNS(=O)(=O)CCCOc2ccc(F)cc2)cc1	.	.	7.0	.	.	.
Cn1c2ccccc2c2nnc(SCC(=O)NC3CCCC3)nc21	-2.0	3743	-2.3	6.3	-6.1	9.2
Cn1c(=O)oc2cc(S(=O)(=O)NCCC(=O)N3CCN(c4ccccc4F)CC3)ccc21	0.3	5642	-2.5	7.9	-1.0	-4.7
Cc1cc(C)n(-c2ncc3c(n2)N(C)CCOC3=O)n1	-0.4	5448	-4.1	0.0	-0.4	-5.6
Cn1c(=O)oc2cc(S(=O)(=O)NCCC(=O)N3CC=C(c4ccccc4)CC3)ccc21	0.4	23639*	-10.3	5.7	-1.6	-3.1
COc1cc(C(=O)Nc2ccc(N3CCCS3(=O)=O)cc2)c([N+](=O)[O-])cc1OC	-50.5	18232*	5.4	3.9	-11.8	-85.4
O=C(O)/C(=N/NC(=O)c1ccc(Cl)cc1)c1ccccc1	?	4073	.	7.6	30.7*	?
CCCn1nc(C(=O)N2c3ccccc3CC2C)ccc1=O (configuration not stated)	.	.	-18.0	.	.	.
O=C(CSc1nnc2scc(-c3ccccc3)n12)Nc1ccc2c(c1)OCCO2	?	16931*	-2.1	2.4	1.5	-4.9
COc1ccccc1N1CCN(C(=O)C(C)N(c2ccccc2)S(C)(=O)=O)CC1 (configuration not stated)	?	21669*	8.7	4.0	-1.0	-5.5
Cn1ncc2c(N3CCN(c4ccccc4F)CC3)ncnc21	?	16585*	-1.9	1.7	2.8	2.8
O=C(Nc1ccc2c(c1)OCO2)c1ccc(=O)n(Cc2cccc(F)c2)n1	.	.	17.0*	.	.	.
Cc1ccc(NC(=O)c2ccc(-c3nn(C)c(=O)c4ccccc34)cc2)cc1	-0.3	9116	-23.9	6.0	-8.3	-0.9
COc1cc([C@H]2C3=C(CCCC3=O)N=C(SCC(=O)Nc3ccccc3F)C2C#N)ccc1O (some centres not stated)	.	.	-6.0	.	.	.
COC(=O)c1ccc(S(=O)(=O)NCC[C@H](O)c2cc(C)oc2C)cc1	.	.	4.0	.	.	.
Cn1cnnc1SCC(=O)c1c[nH]c2ccccc12	-6.5	25248*	9.3	2.3	5.9	-8.6
Cc1nc2scc(C)n2c(=O)c1NC(=O)C1CCCO1 (configuration not stated)	.	.	-2.0	.	.	.
Cc1ccc(-c2cc(C(=O)NCc3cccnc3)no2)cc1	9.3	17516*	-7.5	2.8	-11.1	10.0
